Laboratory results from the supplement of paper PMC12636033.
± gives the standard deviation of the averaged measurements. Over roughly 33,000 sequences, “E-score (rank enrichment, -0.5 to 0.5)” has its median near -0.0028; the highest 2% begin near 0.23. This excerpt belongs to a sample that is enriched for the highest values.

test system: 2Sb-muMax20 (muMax20 with two 1,3-bis(methyl)benzene Cys staples, A13C/A17C and Q88C/A92C, C-terminal Lys); experiment: PBM 8-mer E-score (E-score (rank enrichment, -0.5 to 0.5)); higher = stronger preferential binding
Description: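 Protein binding microarray (universal PBM chip covering all 10-mers in fixed probe flanks) with chemically synthesized human Max(13-93) bHLH-LZ analogs (not full-length Max) bearing noncanonical residues (hArg, Tha, Aib, Nle at 65) and aromatic Cys staples. Read-out per 8-mer (and its reverse complement): E-score (rank-based enrichment, -0.5 to 0.5) and Z-score of median probe intensity.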

Sequence | PBM 8-mer E-score
AAATAGAA | -0.0324 ± 0.022
GCCAAATA | 0.136 ± 0.0084
CGTAGAAA | -0.0374 ± 0.016
GCATATGC | 0.259 ± 0.011
AAGTTAGC | 0.00664 ± 0.0061
GGGGATCA | 0.0797 ± 0.027
ATGATCAG | -0.0255 ± 0.099
CAACTTGC | -0.1303 ± 0.0012
AGTACCCC | 0.129 ± 0.038
TACTTTCA | 0.0779 ± 0.057
AAGTCAGC | -0.0311 ± 0.05
CTGGTGGA | -0.184 ± 0.0071
GTTTCTTA | 0.0179 ± 0.046
AATAAAAT | 0.0858 ± 0.023
ATAATGGG | 0.238 ± 0.034
GGGGTTGA | 0.138 ± 0.03
AATAATGT | 0.283 ± 0.0037
ATACAGTA | 0.223 ± 0.018
GATAACCA | 0.25 ± 0.0028
AATACCCA | 0.272 ± 0.021
ATGTGATG | 0.108 ± 0.053
TGAAGTAA | 0.1 ± 0.05
CAAGGTTA | -0.0419 ± 0.083
GACACATA | 0.0252 ± 0.086
ATAGGAGG | -0.0435 ± 0.015

Sequence | PBM 8-mer E-score
CAGTATTA | 0.28 ± 0.02
CTACCCAA | 0.085 ± 0.019
ACATTCTC | -0.0346 ± 0.019
ATAGTTAG | 0.136 ± 0.038
GTTGGGCA | 0.024 ± 0.041
ACCGCATA | 0.0507 ± 0.032
AAAATGCT | 0.235 ± 0.0065
AATTGGAA | 0.00538 ± 0.0076
ACGTATGC | 0.238 ± 0.066
CACACTAG | 0.0294 ± 0.013
AACATGTA | 0.258 ± 0.027
ATATGCCA | 0.305 ± 0.06
ATGGGGGG | -0.078 ± 0.064
ACAAATTA | 0.0394 ± 0.025
ATATAAAA | 0.186 ± 0.049
ATATTCAA | 0.171 ± 0.023
AGATCCAG | -0.0734 ± 0.013
GTTTTGTA | 0.279 ± 0.035
CCCTTGAG | 0.00432 ± 0.0094
CCGAGCCA | -0.115 ± 0.0049
CCCCCGCC | -0.0601 ± 0.073
AATTGGTG | 0.142 ± 0.023
ACACGAGA | -0.125 ± 0.065
GCGTGATA | 0.113 ± 0.028
AGGGTTGC | -0.0164 ± 0.024

Sequence | PBM 8-mer E-score
CCAACACC | -0.11 ± 0.046
CCTTTTGC | -0.0513 ± 0.057
AACCATAT | 0.232 ± 0.0038
ATCTGTCA | 0.236 ± 0.0051
AACAATTC | 0.141 ± 0.011
CGTTCTAA | 0.032 ± 0.071
TACAGACA | 0.0665 ± 0.048
CTATAAGA | 0.0167 ± 0.02
GGCCACAA | -0.0539 ± 0.0061
GATTCATA | 0.178 ± 0.02
ACTTATGC | -0.0277 ± 0.024
GCCCCAAC | 0.315 ± 0.0087
AAGATCTG | 0.0847 ± 0.069
ACAATTAC | 0.194 ± 0.031
CCGTGCAA | -0.0691 ± 0.042
ACCCCACT | 0.293 ± 0.044
CTTAAATA | 0.056 ± 0.014
AATGAAGG | 0.0344 ± 0.037
CTGAACTA | -0.149 ± 0.065
CTAAATTA | 0.0224 ± 0.0043
CAAGTAAA | 0.114 ± 0.018
CACTATTA | 0.133 ± 0.036
ACCCATAT | 0.252 ± 0.051
TGTAGAAA | 0.236 ± 0.0088
ATTGTACC | 0.178 ± 0.035

Sequence | PBM 8-mer E-score
GAAACATA | 0.268 ± 0.048
CACCCAAA | 0.211 ± 0.02
AATGCATG | 0.26 ± 0.017
ACAATAAA | 0.157 ± 0.082
TTATATAA | 0.241 ± 0.086
GACTGAGC | -0.267 ± 0.057
AAAACTAA | 0.132 ± 0.019
ACTATACG | 0.156 ± 0.033
TCTCCCCA | 0.164 ± 0.047
AAACCGTT | -0.108 ± 0.016
CCCCCAAC | -0.195 ± 0.066
ACAATACC | 0.247 ± 0.01
CGTTGCTC | -0.0317 ± 0.009
AATGTACG | 0.115 ± 0.053
AACATATT | 0.2329 ± 0.0015
CACGAATC | -0.015 ± 0.029
CCCCGGCG | -0.233 ± 0.056
AAATTATC | 0.107 ± 0.0057
GGAAACAA | 0.133 ± 0.078
ATATCTTA | 0.124 ± 0.0016
ACTCTTTC | 0.0291 ± 0.035
ATATCTTC | 0.249 ± 0.029
CAATATGA | 0.159 ± 0.05
CCATGTAG | 0.172 ± 0.0065
CGTTTAGC | 0.00586 ± 0.16

Sequence | PBM 8-mer E-score
CAGTTAAC | 0.0298 ± 0.036
CACATTGG | -0.033 ± 0.038
ACGGACAA | 0.0365 ± 0.0016
CGTAGGAC | -0.224 ± 0.05
CGGTATAA | 0.127 ± 0.043
ACCTGTGA | -0.138 ± 0.064
CAAGGCAC | 0.0684 ± 0.076
CATGTATA | 0.15 ± 0.062
CAGTGAAG | -0.0862 ± 0.073
GATTGCGA | -0.103 ± 0.03
CGTATACA | 0.0906 ± 0.018
CCATTCCG | -0.0949 ± 0.02
CAGTAAGC | 0.00962 ± 0.05
CTAAGTTA | 0.0294 ± 0.017
CGTAGCAA | -0.0306 ± 0.0061
AGAAGTAA | 0.141 ± 0.011
ATTCATAC | 0.276 ± 0.044
CGACGATA | -0.0378 ± 0.027
AGCACAGA | 0.00824 ± 0.026
AGACAATG | -0.0359 ± 0.045
GTACCCCA | 0.195 ± 0.023
GATGGACC | -0.139 ± 0.026
AAACATAA | 0.28 ± 0.013
AACACGTA | 0.112 ± 0.046
AAGACCTA | 0.0674 ± 0.017

Sequence | PBM 8-mer E-score
CCAATCTC | 0.256 ± 0.024
AGTATAAT | 0.24 ± 0.091
GTGTTTTA | 0.098 ± 0.036
ATCAATTC | 0.0558 ± 0.082
AATGTTGA | 0.0172 ± 0.078
CGACTCAC | -0.236 ± 0.04
GAGGCTCC | -0.117 ± 0.064
ACATGTAT | 0.267 ± 0.0098
CCAACGCC | -0.0186 ± 0.026
ACACAGAG | -0.0541 ± 0.0044
AGATTTTG | 0.0113 ± 0.012
CCAATTAA | 0.159 ± 0.045
ATGCATTC | 0.248 ± 0.054
AATACAAA | 0.293 ± 0.0033
ATCGCGAG | 0.151 ± 0.049
ACCTTAAG | -0.0585 ± 0.037
ACGTCAAA | 0.148 ± 0.052
AATGCGCT | 0.0765 ± 0.063
AACGTGTC | -0.0169 ± 0.047
GAATAGCA | 0.146 ± 0.046
GGGTGGGA | 0.314 ± 0.026
AGTTGGGC | 0.0922 ± 0.0035
CAAAGGAA | 0.047 ± 0.054
ATTATATA | 0.185 ± 0.047
CCTATGAG | -0.157 ± 0.032

Sequence | PBM 8-mer E-score
GACCTGGA | -0.164 ± 0.035
TAGTATGA | 0.233 ± 0.017
TAACATAA | 0.217 ± 0.058
TACCCCTA | 0.316 ± 0.0051
GGGGTCAA | 0.109 ± 0.11
CTAACAAA | 0.144 ± 0.04
ACCTCCCA | -0.0967 ± 0.065
AGATTGCA | -0.04038 ± 0.00028
ACCCACGT | 0.35 ± 0.025
ACAGATTC | 0.111 ± 0.028
GTCGTTAA | -0.133 ± 0.028
CTGGTCCC | -0.186 ± 0.015
GAAGGAGA | 0.278 ± 0.031
CCTCCCCA | 0.346 ± 0.046
CACGCGTA | 0.199 ± 0.021
GAGACCCA | -0.107 ± 0.056
GAAAGCTA | 0.0215 ± 0.023
GGCACACA | -0.16 ± 0.044
AACCCTCT | -0.0379 ± 0.0099
AGATTATG | -0.0162 ± 0.068
CCTTACAA | -0.0496 ± 0.00098
ACCCAAGG | 0.0572 ± 0.07
GGCTAGCA | 0.0623 ± 0.01
GCGACGCC | -0.126 ± 0.025
AGTGTGCA | 0.127 ± 0.052

Sequence | PBM 8-mer E-score
ATTAGGTC | 0.0763 ± 0.069
GTACCTAA | 0.015 ± 0.015
AAATAATC | -0.0306 ± 0.048
AGCCCCAA | 0.2458 ± 0.001
AGGGGATA | 0.303 ± 0.046
ACCGCCAC | -0.106 ± 0.0018
AAATATTA | 0.243 ± 0.032
GATTATTA | 0.1 ± 0.071
AGGTCAGG | -0.187 ± 0.011
AAGGGTTG | 0.0938 ± 0.044
GAACGTGA | 0.00502 ± 0.1
ATAACGTA | 0.16 ± 0.052
CACATTTC | 0.141 ± 0.013
CCTCCCCC | -0.17 ± 0.14
CAGAATTA | -0.00473 ± 0.0023
TATTGGAA | 0.0585 ± 0.0063
AACTATTA | 0.252 ± 0.069
TACTATAA | 0.239 ± 0.017
ACAACCCT | -0.0652 ± 0.072
ACCCATAC | 0.119 ± 0.051
AAAATATG | 0.143 ± 0.05
AATAAGTG | 0.17 ± 0.066
ACCTGATC | -0.0825 ± 0.031
AACGTTCA | 0.0627 ± 0.039
AGGTAAAG | 0.2635 ± 0.0021

Sequence | PBM 8-mer E-score
CAAATTGG | 0.0841 ± 0.087
CCCGCCAC | 0.239 ± 0.034
ATCGGCCC | 0.0612 ± 0.096
ACCCCATG | 0.253 ± 0.019
ACAATAAC | 0.18 ± 0.04
CCTCGACG | -0.141 ± 0.026
ATATACTA | 0.2955 ± 0.0011
CGAACCGA | -0.228 ± 0.013
CCACCCTC | 0.234 ± 0.036
GGACAAAA | 0.0253 ± 0.017
CCTTATTA | 0.28 ± 0.023
GGGGGTAA | -0.0157 ± 0.073
ACCTATTC | -0.025 ± 0.024
CAACACGC | 0.161 ± 0.065
ATATGAAA | 0.268 ± 0.017
CCCACTAA | 0.177 ± 0.014
ACTTTGCG | 0.0825 ± 0.063
ACCAGGCC | -0.168 ± 0.022
CAAACTAA | 0.0893 ± 0.026
GATGTATA | 0.0803 ± 0.029
TAATTATA | 0.262 ± 0.03
ATGTTGAC | 0.0701 ± 0.026
CGATGGTA | -0.0858 ± 0.023
